# Target: PUM1 PUF domain R5-HRG (Homo sapiens, UniProt Q14671 828-1176, C1007H;Q1011G)
# Assay: yeast three-hybrid, YBZ-1, SC-Leu-His + 0.5 mM 3-AT, 4 days
# Conditions: tags: N-Gal4 AD-HA kept; label: inside an RPR1-promoter hybrid RNA with tandem MS2 sites; ssRNA
# Procedure, shortened: (§1)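 A centromeric plasmid in strain YBZ-1 co-expressed Pumilio-1 PUF domain libraries, randomized at the three base-contacting residues of each repeat, with matching RNA elements; the strain carries a LexA–MS2 coat fusion and a HIS3 reporter. After four days on SC-Leu (input) or SC-Leu-His + 0.5 mM 3-AT (selection), the repeat regions were PCR-amplified and Illumina-sequenced. The interaction score is the log change in variant frequency from input to selection, using log2 and a pseudocount of 1 where absent.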
row,Sequence,binding signal
1,GGCUAGAACUAGUGGAUCCCCCGGCGCCCGGCGGCUCGAGCCCGGGUAAGUGUAAAUAGUCUGCAUGCCGCCGGGCGCCAUGCCUGCAGGUCGACUCUAGAAAACAUG,0.26 log2 enrichment (interaction score)
2,GGCUAGAACUAGUGGAUCCCCCGGCGCCCGGCGGCUCGAGCCCGGGUAAGUGUUAAUAGUCUGCAUGCCGCCGGGCGCCAUGCCUGCAGGUCGACUCUAGAAAACAUG,3.89 log2 enrichment (interaction score)
3,GGCUAGAACUAGUGGAUCCCCCGGCGCCCGGCGGCUCGAGCCCGGGUAAGUGUCAAUAGUCUGCAUGCCGCCGGGCGCCAUGCCUGCAGGUCGACUCUAGAAAACAUG,1.78 log2 enrichment (interaction score)

# Target: PUM1 PUF domain R3-CRP (Homo sapiens, UniProt Q14671 828-1176, Q939P)
# Assay: as above
# Conditions: tags: N-Gal4 AD-HA kept; label: inside an RPR1-promoter hybrid RNA with tandem MS2 sites; ssRNA
# Procedure, shortened: as §1
row,Sequence,binding signal
1,GGCUAGAACUAGUGGAUCCCCCGGCGCCCGGCGGCUCGAGCCCGGGUAAGUGUAAAUAGUCUGCAUGCCGCCGGGCGCCAUGCCUGCAGGUCGACUCUAGAAAACAUG,4.84 log2 enrichment (interaction score)
2,GGCUAGAACUAGUGGAUCCCCCGGCGCCCGGCGGCUCGAGCCCGGGUAAGUGUAAGUAGUCUGCAUGCCGCCGGGCGCCAUGCCUGCAGGUCGACUCUAGAAAACAUG,1.62 log2 enrichment (interaction score)
3,GGCUAGAACUAGUGGAUCCCCCGGCGCCCGGCGGCUCGAGCCCGGGUAAGUGUAAUUAGUCUGCAUGCCGCCGGGCGCCAUGCCUGCAGGUCGACUCUAGAAAACAUG,1.1 log2 enrichment (interaction score)

# — article PMC8384837, “Expanding the binding specificity for RNA recognition by a PUF domain”
